# In PubChem BioAssay:
# Several values for one entry are separate records, joined by “and”; a condition that tells them apart may be missing. Identical values can stand only once. Activity calls are given as the source filed them.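 Rule for the calls, unless noted: active = compounds whose cell count with miR-34 switched on is under 0.7 times the count with it off; inactive = the rest.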
# How the values were obtained:
# [1] = stimulators of nuclear beta-catenin in C2C12, primary screen, imaging, WNT3A-conditioned medium, mouse C2C12, NPC library (AID 1117326; in the data active = nuclear beta-catenin stimulation mostly above about 4.2%, no sharp cut-off; inactive = mostly below about 10%; note: reference of the scale not given here); settings: stronger effect = higher value
# [2] = stimulators of insulin release from INS-1E, primary screen, cell-based, 5 mM glucose, NPC library (AID 1117329;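 active = compound raises insulin release from rat beta cells at 5 mM glucose, no numeric limit stated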; note: reference of the scale not given here); settings: rat INS-1E insulin secretion, at 10 µM, stronger effect = higher value
# [3] = growth inhibition of GSK3B-pretreated HCT116 cells – cell-based, CellTiter-Glo, 0.2 to 20 µM (AID 1117336;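 active = compounds lowering colon cancer cell viability after pretreatment blocking the GSK3B kinase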); settings: HCT116 viability after GSK3B inhibitor, at 20 µM, stronger effect = higher value
# [4] = inhibition of endothelial tube formation, primary screen, imaging, VEGF stimulated, CD31 staining, tube area, NPC library (AID 1117340;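 active = compound that reduces growth-factor-driven endothelial tube area in a mixed cell culture, no cutoff stated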); settings: VEGF-stimulated ADSC/ECFC co-culture, at 10 µM, stronger effect = higher value
# [5] = glucagon-like peptide 1 release enhancers, primary assay, NCI-H716 cell line, NPC library (AID 1117341;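 active = compound raises GLP1 secretion from the human gut endocrine cells, with no numeric limit stated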; note: reference of the scale not given here); settings: NCI-H716 cells, at 10 µM, stronger effect = higher value
# [6] = HCT116 colon cancer cell growth inhibition, primary screen, CellTiter-Glo luminescence, NPC library (AID 1117342;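 active = compounds that lower survival of HCT116 colon cancer cells in the luminescence readout, no numeric limit stated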); settings: at 20 µM (top of the series)
# [7] = CellTiter-Glo luminescent readout of SW480 viability loss, NPC library primary (AID 1117343;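 active = compounds that lower viability of the colon cancer cells in the luminescence readout, with no numeric limit stated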); settings: CellTiter-Glo luminescence; at 20 µM (top of the series) unless noted
# [8] = decreased DLD-1 cellular survival, CellTiter-Glo luminescent readout, NPC compound collection, primary HTS (AID 1117346;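 active = compounds that lower survival of DLD-1 colon cancer cells in the luminescence readout, no cutoff given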); settings: DLD-1 viability, CellTiter-Glo luminescence; at 20 µM (top of the series)
# [9] = sensitizers of A549 cells to miR-34 induction, primary screen, imaging, A549 dox-inducible miR-34, nuclei and caspase counts (AID 1347080); settings: A549 miR-34 inducible, Hoechst nuclei count, 48 h
# [10] = phospholipid biosynthesis inhibitors in animal cells, primary screen, cell-based, LOPAC library, screen 4 (AID 1347384; call rule not given here); settings: phospholipid biosynthesis inhibition screen, at 10 µM
# [11] = viability rescue of complex I mutant cybrids, primary screen, cell-based, galactose medium, ATP luminescence (AID 1645843;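 active = z-score of at least 1.8 in each of two replicates, scored against plate mean and spread of sample wells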;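 note: positive z means more ATP and so rescue of galactose-driven cybrid death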); settings: complex I mutant cybrid cells, 72 h, stronger effect = higher value
# [12] = liver-stage malaria parasite growth inhibition, primary screen, cell-based, HepG2, luciferase luminescence, HepG2 viability (AID 624349; in the data active = parasite load remaining mostly below about 12%, no sharp cut-off; inactive = mostly above about 10%;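 note: 100% = mean of DMSO negative control wells on the same plate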); settings: P. berghei liver stage in HepG2, luciferase luminescence, concentration not given here; parasite load remaining: stronger effect = lower value; viability: measured here: HepG2 viability without parasites
# [13] = survival rescue of mitochondrial mutant cells in low glucose, primary screen, MELAS cybrids, Rieske KO mouse fibroblasts, CellTiter-Glo (AID 1508586;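 active = mean z-score across replicates of 1.96 or higher in either the MELAS or the Rieske mutant cell line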;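 note: z relative to plate mean and SD of compound and empty wells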)
# [14] = stronger effect = lower value, cell number ratio, induced over uninduced
# [15] = measured here: relative caspase fold change +Dox/-Dox
# [16] = measured here: total cells with miR-34 induction, stronger effect = lower value
# [17] = measured here: total cells without miR-34 induction
# [18] = MELAS cybrid survival, CellTiter-Glo 48 h, stronger effect = higher value
# [19] = Rieske KO mouse fibroblast survival, CellTiter-Glo 72 h
SMILES,nuclear beta-catenin stimulation ([1]; at 10 µM),"nuclear beta-catenin stimulation ([1]; stimulation, at 2 µM)",insulin secretion stimulation [2],viability decrease [3],tube area decrease [4],GLP1 secretion stimulation [5],inhibition of viability [6],viability decrease (inhibition) [7],viability decrease (inhibition) [8],"fold change [9, 14]","fold change [9, 15]","cell count [9, 16]","cell count [9, 17]",outcome [10],z-score [11],parasite load remaining [12],viability [12],"z-score [13, 18]","z-score [13, 19]"
N[C@@H](COP(=O)(O)O)C(=O)O,0.6% (inactive),14.5%,2% (inactive),-15.2% (inactive),-20.7% (inactive),-1% (inactive),0% (inactive),-26.4% (inactive),-5.8% (inactive),1.04 (inactive) and 0.898 (inactive),1.02 and 0.718,10100 and 7700,9680 and 8570,inactive,0.485 (inactive),,,,
COC(=O)[C@@H](N)Cc1ccc(O)c(O)c1,6.9% (inactive),0%,-2.6% (inactive),22% (inactive),1.4% (inactive),5.5% (inactive),8.3% (inactive),64.7% (active),15.2% (inactive),0.967 (inactive),1.36,9830,10200,inactive,-1.02 (inactive),,,,
Cc1nc2c([nH]1)c(=O)n(C)c(=O)n2Cc1ccco1,-1.1% (inactive),-0.9%,5.4% (inactive),4.7% (inactive),-13.8% (inactive),2.9% (inactive),4.7% (inactive),11.9% (inactive),11.1% (inactive),0.936 (inactive) and 0.904 (inactive),1.31 and 1.1,10100 and 8410,10800 and 9310,inactive,0.455 (inactive) and 1.9 (inactive),89.1% (inactive),184%,0.342 (inactive),-0.476
CSc1ccc(C(=O)c2[nH]c(=O)[nH]c2C)cc1,0.3% (inactive),0.1%,1.4% (inactive),-6.3% (inactive),-15.1% (inactive),0.1% (inactive),-7% (inactive),29% (inactive),9.15% (inactive),0.968 (inactive),1.32,8650,8940,inactive,0.31 (inactive),,,,
Nc1c(CC(=O)O)cccc1C(=O)c1ccc(Br)cc1,-0.1% (inactive),0.4%,1.4% (inactive),52.4% (active),-4.7% (inactive),0.3% (inactive),-13.5% (inactive),37.9% (inactive),82.5% (active),0.937 (inactive),1.05,8540,9120,,,,,-0.257 (inactive),-0.191
O=c1[nH]c(=O)n([C@H]2C[C@H](O)[C@@H](CO)O2)cc1Br,0.6% (inactive),-1.1%,0.6% (inactive),17.6% (inactive),54.6% (active),0.6% (inactive),14.8% (inactive),18.4% (inactive),34.2% (inactive),0.769 (inactive),2.25,7520,9790,inactive,5.63 (active),,,,
NC(N)=NCCC[C@H](N)C(=O)O,-0.2% (inactive),2.5%,0.9% (active),2.3% (inactive),-23.7% (inactive),2.9% (inactive),-16.4% (inactive),8.2% (inactive),0% (inactive),0.976 (inactive),1.65,10400,10700,inactive,0.285 (inactive),,,,
CC(=O)[C@@]1(O)CC[C@H]2[C@@H]3CCC4=CC(=O)CC[C@]4(C)[C@H]3CC[C@@]21C,1.2% (inactive),2.3%,0.95% (inactive),14.3% (inactive),-5.3% (inactive),2% (inactive),20.1% (inactive),10.2% (inactive),-4.1% (inactive),0.967 (inactive) and 0.853 (inactive),1.72 and 1.68,8400 and 8890,8690 and 10400,inactive,-0.055 (inactive) and -1.24 (inactive),0.96% (inactive),66%,-0.428 (inactive),0.151
CC(=O)Oc1cc(C(F)(F)F)ccc1C(=O)O,-0.6% (inactive),-0.8%,2.8% (inactive),-12.2% (inactive),-1.7% (inactive),-6.4% (inactive),16.4% (inactive),8.4% (inactive),5.4% (inactive),0.83 (inactive) and 0.986 (inactive),1.45 and 0.716,8780 and 8310,10600 and 8430,inactive,,140% (inactive) and 78.8% (inactive),117% and 74.8%,-0.0694 (inactive) and 0.0403 (inactive),-0.153 and -0.0623
NC(=O)c1cn(Cc2c(F)cccc2F)nn1,0.5% (inactive),2.9%,-2.7% (inactive),-3.55% (inactive),-8.7% (inactive),-0.1% (inactive),18.7% (inactive),11.5% (inactive),5.25% (inactive),1.05 (inactive) and 0.933 (inactive),0.739 and 0.557,10500 and 8320,10000 and 8930,inactive,0.155 (inactive),,,-0.0452 (inactive),-0.156
CC(=O)OCC(=O)[C@@]1(O)CC[C@H]2[C@@H]3CCC4=CC(=O)C=C[C@]4(C)[C@@]3(F)[C@@H](O)C[C@@]21C,0.8% (inactive),0%,-2.1% (inactive),9.45% (inactive),-21.7% (inactive),3.3% (inactive),-4.3% (inactive),42.5% (inactive),23% (inactive),0.893 (inactive),1.25,4910,5500,,,53.1% (inactive) and 126% (inactive),50.3% and 103%,-1.23 (inactive),0.0318
C[C@H](NCCc1ccc(O)cc1)[C@H](O)c1ccc(O)cc1,-1.4% (inactive),-0.2%,4.3% (inactive),-8.6% (inactive),5.1% (inactive),-4.3% (inactive),4.7% (inactive),0.4% (inactive),-16.7% (inactive),0.881 (inactive) and 0.9 (inactive),1.49 and 0.723,8830 and 9090,10000 and 10100,,,80.4% (inactive) and 86.8% (inactive),111% and 73.3%,-0.276 (inactive) and 0.441 (inactive),-0.155 and 0.32
CCN[C@H]1CN(CCCOC)S(=O)(=O)c2sc(S(N)(=O)=O)cc21,1.3% (inactive),1.1%,3.9% (inactive),-7.1% (inactive),-15% (inactive),0.6% (inactive),6.4% (inactive),7.5% (inactive),14.9% (inactive),0.831 (inactive),1.12,8040,9670,,,113% (inactive) and 65.9% (inactive),109% and 72.4%,0.333 (inactive),0.0327
Cc1cc2c(OCC(CNC(C)(C)C)OC(=O)c3ccccc3)cccc2[nH]1 (configuration not stated),-0.6% (inactive),-2.3%,38.9% (active),8% (inactive),-1.9% (inactive),8.9% (inactive),30.9% (inactive),-10.4% (inactive),-25.2% (inactive),0.853 (inactive),1.26,9400,11000,,0.13 (inactive),45.6% (inactive),114%,-0.871 (inactive),-1.26
